# Whole data set: some 81,000 sequences, median “one-hybrid fitness for binding parS DNA” near -0.17, cut for the highest 2% near 0.51. What follows is part of a selection rich in the highest values, with near analogues and random picks from the rest.
# B1: Caulobacter ParB omega fusion; a variant is named by its letters at X, in order, B8GW30 (parent)
# chain: MESVVVGEPGMSEGRRGLGRGLSALLGEVDAAPAQAPGEQLGGSREAPIEILQRNPDQPRRTFREEDLEDLSNSIREKGVLQPILVRPSPDTAGEYQIVAGERAWRAAQRAGLKTVPIMVRELDDLAVLEIGIIENVQRADLNVLEEALSYKVLMEKFERTQENIAQTIGKSXSHVANXMRLLXLPDEVQSYLVSGELTAXHARAIAAAADPVALAKQIIEGGLSVRETEALARKAPNLSAGKSKGGRPPRVKDTDTQALESDLSSVLGLDVSIDHRGSTGTLTITYATLEQLDDLCNRLTRGI
# Variants of: B1
# Assay: one-hybrid fitness for binding parS DNA (scaled: cognate 1, non-cognate 0); higher = stronger binding
# Details: with parS DNA site
# Summary of the method: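 On M9-minus-histidine containing 0.1 mM IPTG and 5 mM 3-AT, E. coli USO cells with a HIS3 reporter, site 19 bp from the promoter, grew 48 hours at 37°C to select Caulobacter ParB libraries randomised at four specificity codons. Plasmids from before and after were Illumina-sequenced, with three replicate libraries pooled and variants under 10 reads left out. Fitness is the log change in variant-to-wild-type read ratio, rescaled against cognate and non-cognate.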
row,Variant,one-hybrid fitness for binding parS DNA
1,YKDR,≤ 0.2
2,IDIG,≤ 0.2
3,RRYK,≤ 0.2
4,RRYR,≤ 0.2
5,RRGF,≤ 0.2
6,RRCG,0.758
7,RRGG,0.698
8,RRCN,0.452
9,RRYG,0.769
10,RRGY,0.361
11,RRSY,0.46
12,RRSG,0.711
13,DRSG,≤ 0.2
14,RRCR,≤ 0.2
15,QRNI,≤ 0.2
16,RLLW,0.241
17,FRGV,≤ 0.2
18,TALQ,≤ 0.2
19,TKKR,≤ 0.2
20,PENA,≤ 0.2
21,HIPD,≤ 0.2
22,EYSL,≤ 0.2
23,DRDG,≤ 0.2
24,RRQG,0.727

row,Variant,one-hybrid fitness for binding parS DNA
1,RRRG,0.706
2,NRNG,≤ 0.2
3,RRQY,0.441
4,RRNE,≤ 0.2
5,DRRG,≤ 0.2
6,RRQQ,≤ 0.2
7,NRRG,≤ 0.2
8,RRNG,0.704
9,RRDG,0.888
10,YVYG,≤ 0.2
11,RGYW,≤ 0.2
12,HTNV,≤ 0.2
13,TDNV,≤ 0.2
14,ASRA,≤ 0.2
15,KASS,≤ 0.2
16,EPDT,≤ 0.2
17,GAHV,≤ 0.2
18,SLDA,≤ 0.2
19,LSDS,≤ 0.2
20,IIGF,≤ 0.2
21,RRHG,0.72
22,RRLK,≤ 0.2
23,RRLG,0.794
24,RRLR,≤ 0.2

row,Variant,one-hybrid fitness for binding parS DNA
1,RRHM,0.424
2,RRHY,0.446
3,PSWH,≤ 0.2
4,LPFA,0.253
5,KMLG,≤ 0.2
6,FRSR,≤ 0.2
7,LSWR,≤ 0.2
8,TGKS,≤ 0.2
9,LTAC,≤ 0.2
10,RKWT,0.759
11,RKCK,≤ 0.2
12,RKWH,≤ 0.2
13,RKCY,0.369
14,RKWP,≤ 0.2
15,RKSQ,≤ 0.2
16,RKSF,≤ 0.2
17,RKCT,0.803
18,RKNM,0.234
19,RKNK,≤ 0.2
20,RKNT,0.723
21,RKST,0.749
22,AHCT,≤ 0.2
23,SYTS,≤ 0.2
24,LAQL,≤ 0.2

row,Variant,one-hybrid fitness for binding parS DNA
1,LSDG,≤ 0.2
2,ISTA,≤ 0.2
3,MTHL,≤ 0.2
4,CYFG,≤ 0.2
5,RKYK,≤ 0.2
6,RKIY,0.352
7,RKLH,0.223
8,RKPT,0.412
9,RKLT,0.856
10,RKIT,0.675
11,RKYT,0.868
12,RKLN,0.351
13,RKHT,0.756
14,RKYF,≤ 0.2
15,RKHH,≤ 0.2
16,RKHP,≤ 0.2
17,YKNL,≤ 0.2
18,VDMS,≤ 0.2
19,HRNI,≤ 0.2
20,NWKR,≤ 0.2
21,FKRH,≤ 0.2
22,TTLP,≤ 0.2
23,LGQS,≤ 0.2
24,DPGV,≤ 0.2

row,Variant,one-hybrid fitness for binding parS DNA
1,ITRV,≤ 0.2
2,WNTN,≤ 0.2
3,RKGT,0.764
4,RKGM,0.262
5,RKDK,≤ 0.2
6,RKRT,0.658
7,RKDT,0.832
8,RKRQ,≤ 0.2
9,RKDY,0.38
10,RKQP,≤ 0.2
11,RKQH,≤ 0.2
12,RKRR,≤ 0.2
13,RKQT,0.729
14,RKGQ,≤ 0.2
15,TDGD,≤ 0.2
16,RCPL,≤ 0.2
17,WHLG,≤ 0.2
18,CRRN,≤ 0.2
19,ITGW,≤ 0.2
20,RLNE,≤ 0.2
21,RLNC,0.94
22,RLDF,0.229
23,RLNK,≤ 0.2
24,RLDQ,≤ 0.2

row,Variant,one-hybrid fitness for binding parS DNA
1,RLDC,0.938
2,TYDG,≤ 0.2
3,RNSM,0.238
4,RNST,0.746
5,RNWF,≤ 0.2
6,RNWT,0.535
7,RNRT,0.786
8,RNSY,0.399
9,RNIT,0.427
10,RNRR,≤ 0.2
11,RNPT,0.307
12,RNRM,0.345
13,RNWY,0.275
14,RNYT,0.66
15,QFRW,≤ 0.2
16,LVVI,≤ 0.2
17,PETN,≤ 0.2
18,YEDL,≤ 0.2
19,KWKD,≤ 0.2
20,VTLP,≤ 0.2
21,HAAI,≤ 0.2
22,PKVP,≤ 0.2
23,RNQM,0.228
24,RNGR,≤ 0.2

row,Variant,one-hybrid fitness for binding parS DNA
1,RNQR,≤ 0.2
2,RNHN,0.346
3,RNLP,≤ 0.2
4,RNQT,0.74
5,RNLT,0.683
6,RNHD,≤ 0.2
7,RNHT,0.723
8,RNGT,0.696
9,RNLH,≤ 0.2
10,RNGY,0.306
11,QRGN,≤ 0.2
12,GVHD,≤ 0.2
13,VTSQ,≤ 0.2
14,MGWS,≤ 0.2
15,QCRG,≤ 0.2
16,QHQC,≤ 0.2
17,LAPW,≤ 0.2
18,HMRI,≤ 0.2
19,VDML,≤ 0.2
20,HQSC,≤ 0.2
21,DSFI,≤ 0.2
22,LCFF,≤ 0.2
23,ETSR,≤ 0.2
24,RNCQ,≤ 0.2

row,Variant,one-hybrid fitness for binding parS DNA
1,RNCM,≤ 0.2
2,RNCT,0.612
3,QRCF,≤ 0.2
4,DGSS,≤ 0.2
5,YRDA,≤ 0.2
6,AKTQ,≤ 0.2
7,RRIY,0.332
8,RRPC,0.796
9,RRIC,0.71
10,RRIQ,≤ 0.2
11,RRPM,0.215
12,SLCD,≤ 0.2
13,HGNW,≤ 0.2
14,EVCS,≤ 0.2
15,LNAY,≤ 0.2
16,AANM,≤ 0.2
17,ILWI,≤ 0.2
18,ALYC,≤ 0.2
19,RAFA,0.624
20,NAAA,≤ 0.2
21,DAAA,≤ 0.2
22,RAAA,0.592
23,NQKR,≤ 0.2
24,LMTS,≤ 0.2

row,Variant,one-hybrid fitness for binding parS DNA
1,GGWG,≤ 0.2
2,HSNS,≤ 0.2
3,QTKP,≤ 0.2
4,RHFR,≤ 0.2
5,RHAF,≤ 0.2
6,RHFK,≤ 0.2
7,RHAR,≤ 0.2
8,RHFC,0.799
9,RHAC,0.933
10,QLSE,≤ 0.2
11,TNGD,≤ 0.2
12,DMVA,≤ 0.2
13,RMVA,0.611
14,RMKA,0.735
15,EGMC,≤ 0.2
16,HPGG,≤ 0.2
17,CLLW,≤ 0.2
18,RSDM,≤ 0.2
19,RPDT,≤ 0.2
20,RDDT,≤ 0.2
21,RPYT,≤ 0.2
22,REDT,≤ 0.2
23,REYT,≤ 0.2
24,RCYT,0.963

row,Variant,one-hybrid fitness for binding parS DNA
1,RSNT,0.911
2,RSDT,0.696
3,RSNN,0.445
4,RCDT,0.813
5,RSNP,≤ 0.2
6,SYNF,≤ 0.2
7,QNNL,≤ 0.2
8,QNNR,≤ 0.2
9,VNTR,≤ 0.2
10,TLTC,≤ 0.2
11,VASF,≤ 0.2
12,ARLY,≤ 0.2
13,RSRH,0.232
14,RSYT,0.846
15,RDYT,≤ 0.2
16,RCNT,0.879
17,RPRT,≤ 0.2
18,RPNT,≤ 0.2
19,RERT,0.216
20,RENT,≤ 0.2
21,RCRT,0.818
22,RSRP,≤ 0.2
23,RSRT,0.832
24,SLNY,≤ 0.2

row,Variant,one-hybrid fitness for binding parS DNA
1,EHPE,≤ 0.2
2,LPKC,≤ 0.2
3,QHRW,≤ 0.2
4,TTHM,≤ 0.2
5,QPTM,≤ 0.2
6,YDPM,≤ 0.2
7,GMKG,≤ 0.2
8,RWAN,0.26
9,RWAS,0.876
10,RWFN,≤ 0.2
11,RWFS,0.691
12,RWAD,≤ 0.2
13,RWFY,≤ 0.2
14,GDED,≤ 0.2
15,SDVG,≤ 0.2
16,RRQA,0.699
17,RRHA,0.693
18,DRSA,≤ 0.2
19,NRSA,≤ 0.2
20,DRQA,≤ 0.2
21,DRHA,≤ 0.2
22,RRSA,0.693
23,NRGA,≤ 0.2
24,NRQA,≤ 0.2

row,Variant,one-hybrid fitness for binding parS DNA
1,RRGA,0.749
2,RGGA,0.285
3,NRHA,≤ 0.2
4,GDYT,≤ 0.2
5,HYRC,≤ 0.2
6,YDLT,≤ 0.2
7,IYQL,≤ 0.2
8,WAPR,≤ 0.2
9,MWAV,≤ 0.2
10,ANEG,≤ 0.2
11,LPHA,≤ 0.2
12,SKVC,≤ 0.2
13,PETH,≤ 0.2
14,RRCA,0.761
15,RRNA,0.627
16,DRLA,≤ 0.2
17,RRDA,0.851
18,DRNA,≤ 0.2
19,NRCA,≤ 0.2
20,NRNA,≤ 0.2
21,NRLA,≤ 0.2
22,RRLA,0.815
23,DRCA,≤ 0.2
24,QLGG,≤ 0.2

row,Variant,one-hybrid fitness for binding parS DNA
1,IAPM,≤ 0.2
2,RPYR,≤ 0.2
3,TTSM,≤ 0.2
4,ICYT,≤ 0.2
5,SEWR,≤ 0.2
6,RRYA,0.813
7,NRYA,≤ 0.2
8,RRRA,0.501
9,DLNV,≤ 0.2
10,GSGS,≤ 0.2
11,YIFC,≤ 0.2
12,INTG,≤ 0.2
13,RVEC,0.805
14,RVEK,≤ 0.2
15,RVEP,≤ 0.2
16,RVET,0.691
17,RVEG,0.813
18,RVEH,≤ 0.2
19,RVED,≤ 0.2
20,RVES,0.948
21,RVEN,0.294
22,RVEM,0.231
23,RVEF,≤ 0.2
24,RVEI,≤ 0.2

# — a collection of fitness landscapes (doi:10.1016/j.celrep.2020.107928)
